Measurements from the antibiotic and cytotoxicity screens of Wong et al. (2023).
Screen size: about 39,000 compounds; about 1,500 (3.8%) were called active. The entries come from a sample that favours actives as a whole.

Test system: HSkMC (human skeletal muscle cells)
Test: cytotoxicity call (relative viability < 0.9)
Conditions: 10 µM

Row | Compound | cytotoxicity call
1 | CC(CO)NC(=O)C1C=C2c3cccc4[nH]cc(c34)CC2N(C)C1.O=C(O)C=CC(=O)O (stereo unspecified) | inactive
2 | CCC(N)C(O)c1ccc(O)c(O)c1.Cl (stereo unspecified) | inactive
3 | CC1(C)C(=O)C=CC2(C)C1CC(O)C1(C)C2CCC2(C)C(c3ccoc3)OC(=O)C3OC321 (stereo unspecified) | inactive
4 | Clc1ccc(C(c2ccc(Cl)cc2)C(Cl)(Cl)Cl)cc1 | inactive
5 | CCCCSP(=O)(SCCCC)SCCCC | inactive
6 | COc1ccc(OC(=O)N(C)C[C@H]2OCc3ccccc3-c3c(n(C)c4ccccc34)C(=O)N([C@H](C)CO)C[C@@H]2C)cc1 | inactive
7 | N[C@]1(C(=O)O)CC[C@@H](C(=O)O)C1 | inactive
8 | N[C@@H](c1ccccc1)[C@H](O)c1ccccc1 | inactive
9 | Cc1nc(-c2ccc(-c3ccc(C(=O)N4CCc5cc6c(cc54)C4(CCN(C)CC4)CO6)cc3)c(C)c2)no1 | active
10 | C[C@]12CC/C(=N\OCCN)C[C@@H]1C(=O)C[C@@H]1[C@@H]2CC[C@]2(C)C(=O)CC[C@@H]12 | active
11 | CC(C)N(C)C[C@H]1CO[C@]2(CNCCOC2)C1 | inactive
12 | C[C@H]1CN([C@@H](C)CO)C(=O)CCCn2cc(nn2)CO[C@H]1CN(C)C(=O)Oc1ccc2ccccc2c1 | inactive
13 | CCC1(c2ccccc2)C(=O)NC(=O)NC1=O | inactive
14 | CC(C)n1cnnc1CCN | inactive
15 | O=c1[nH]c2ccccc2n1C1CCN(Cc2ccc(-c3nc4cc5[nH]cnc5cc4nc3-c3ccccc3)cc2)CC1 | active
16 | CN(C)C(=O)C(CCN1CCC(O)(c2ccc(Cl)cc2)CC1)(c1ccccc1)c1ccccc1.Cl | inactive

Row | Compound | cytotoxicity call
17 | Oc1cc(Cl)ccc1Oc1ccc(Cl)cc1Cl [listing 1 of 2 here] | inactive
18 | O=C(O)Cc1cccnc1C(=O)O | inactive
19 | Cl.c1cncc(C2CCCCN2)c1 (stereo unspecified) | inactive
20 | CC(=O)OCC1=C(C(=O)O)N2C(=O)[C@@H](NC(=O)CCC[C@@H](N)C(=O)O)[C@@H]2SC1 | inactive
21 | c1cn(C[C@H]2CC[C@H]3NCCO[C@@H]23)cn1 | inactive
22 | CN1[C@@H](CO)[C@@H]2c3ccccc3NC[C@@H]21 | inactive
23 | NCc1[nH]nc2cc(F)ccc12 | inactive
24 | CCC(C(=O)[O-])C1CCC(C)C(C(C)C(O)C(C)C(=O)C(CC)C2OC3(C=CC(O)C4(CCC(C)(C5CCC(O)(CC)C(C)O5)O4)O3)C(C)CC2C)O1.[Na+] (stereo unspecified) | inactive
25 | COC(=O)[C@]1(Cc2ccccc2CN=[N+]=[N-])N=C(c2ccc(OCCCO)cc2)O[C@@H]1c1ccccc1CN=[N+]=[N-] | inactive
26 | NSC(=S)N1CCCC1 | inactive
27 | CC(=O)OC1CC(OC(C)=O)C2(C)C(CC(OC(C)=O)C3(C)C2CCC2(C)C(c4ccoc4)C(=O)C4OC423)C1(C)C (stereo unspecified) | inactive
28 | Oc1cc(Cl)ccc1Oc1ccc(Cl)cc1Cl [listing 2 of 2 here] | active
29 | NC[C@@H](O)c1ccccc1 | inactive
30 | C[CH2][Hg][S]c1ccccc1C(=O)[O-].[Na+] | active
31 | Cc1n[nH]c(=O)nc1N1CCN(C)CC1 | inactive
